Bioassay records from PubChem.
Pf growth 48h – P. falciparum growth inhibition at 48 hours (one generation); P. falciparum luciferase growth in erythrocytes, 48 h; Potency, µM (titrated, usually from 28.7 µM), hits mostly inhibitors; 5.9% of 310,000 active
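Here the parasites carry a stable luciferase gene and grow inside erythrocytes in Albumax-based RPMI medium with compound for one erythrocytic cycle. Activity is scored as loss of luminescent signal.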
Pf growth 96h – inhibits malaria parasite growth, 96 h; AID 504834; 6.9% of 320,000 active; P. falciparum luciferase reporter growth, 96 h; Potency, µM (highest dose often 28.7 µM), usual class: inhibitors
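Erythrocytes infected with luciferase-expressing P. falciparum were dispensed at 2% hematocrit and 0.05% parasitemia (final), then incubated with compounds 96 hours at 37 C in 5% CO2. Luminescence after detection reagent addition reported growth.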
Sm TGR block – S. mansoni TGR enzyme inhibition; Q962Y6; purified TGR, DTNB reduction, TNB absorbance 405 nm; Potency, µM (titrated, usually from 114 µM), usual class: inhibitors; 3% of 360,000 active; AID 485364; note: nearly all actives have a fitted effect of over 60% in size
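TGR 20 nM + NADPH 100 uM (dispensed conc.), cpd preinc 15 min RT; start with NADPH (500 uM addition) then DTNB (15 mM addition). Kinetic TNB absorbance, 405 nm filter. Four-parameter Hill fit across titration.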
AMA1-RON2 inh – inhibitors of Plasmodium falciparum AMA1-RON2 interaction; AlphaScreen AMA1-biotinylated RON2 peptide binding; Potency, µM (doses to about 58.2 µM), most hits filed as inhibitors; 0.2% of 360,000 active; AID 720542; note: nearly all actives have a fitted effect of over 45% in size
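AMA1 (3D7) with his tag at 25 nM final met compounds first, then biotinylated RON2 peptide at 25 nM; detection used donor plus acceptor beads, 10 µg/mL apiece, read by AlphaScreen after 30 min at room temperature.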
NS1 inh – inhibitors of influenza NS1 protein function; 0.4% of 270,000 active; Potency, µM (highest dose often 46.1 µM); calls by dose curve; note: actives are rising curves; nearly all actives have a fitted effect of over 50% in size
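Read-out: OD600 growth recovery of NS1-expressing budding yeast. Cells grown overnight at 30C in -URA glucose medium, washed, resuspended and diluted 1:100 in 2% galactose assay medium, pH 6.0. Same strain lacking NS1 served as positive control.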
NS1 inh valid – validation of influenza NS1 protein function inhibitors; 1,400 tested, under 10 active; AID 492980; activity change, negative = inhibition, % at 32.9 µM; influenza NS1 function cell assay, 15-point titration; shares compounds with NS1 inh; calls by dose curve
Flu PR8 replic – influenza virus titer reduction, NS1 project; MDCK infected influenza A/PR/8/34, virus titer TCID50; hits give low values; virus titer (log TCID50), log10 TCID50 at 5 µM; shares compounds with NS1 inh; AID 504647; 30% of 95 active; call rule not given here
Of the large screens only hits and unclear results are named; the others gave an inactive call (follow-up assays come after a bar, where shown). Compounds with a hit are over-represented: about 11% of the library has one in this group of screens. Unless noted, calls come from the whole dose curve; as a rule, active = well fitted curve in the direction sought with a large enough effect; inconclusive = small, poorly fitted or top-dose-only effect, or another doubt; inactive = no such curve, though single readings can be large; an effect the other way counts as inactive or inconclusive.

CC(CN1CCCCC1)OC(=O)c1ccc2c(c1)OCO2 (stereo not given)	none
O=C(CSCC(=O)N1CCCc2ccccc21)Nc1nc(-c2ccccc2)cs1	NS1 inh 20µM | NS1 inh valid inactive
CC(=O)Nc1ccc(Nc2nc(-c3sc(C)nc3C)cs2)cc1	Pf growth 96h inconclusive
CCOC(=O)C(=O)c1cn(C2OCC(OC(C)=O)C(OC(C)=O)C2OC(C)=O)c2ccccc12 (stereo not given)	none
Cc1c(OC(C)C(=O)NC(Cc2c[nH]c3ccc(O)cc23)C(=O)O)ccc2c1oc(=O)c1ccccc12 (stereo not given)	Pf growth 96h inconclusive
C=CCn1c(SCC2=C(C(=O)OCC)C(C)NC(=O)N2)nnc1C1CCCCC1 (stereo not given)	Pf growth 48h 11.7µM, NS1 inh 11.2µM | NS1 inh valid inactive | Flu PR8 replic inactive
Cc1ccc(S(=O)(=O)N2CCCCC2)cc1NC(=O)C1CCCO1 (stereo not given)	none
c1ccc(CN2COc3c(ccc4c5c(ccc34)CN(Cc3ccccc3)CO5)C2)cc1	none (no result: Pf growth 48h, Pf growth 96h, Sm TGR block, AMA1-RON2 inh)
C=CCNc1ncnc2c1[nH]c1ccc(Cl)cc12	Pf growth 48h inconclusive (no result: Pf growth 96h)
Cc1ccc(C)c(S(=O)(=O)Nc2ccccc2C(=O)Nc2ccc(S(=O)(=O)Nc3ncccn3)cc2)c1	Pf growth 48h inconclusive, Pf growth 96h inconclusive, NS1 inh 11µM | NS1 inh valid inactive
COc1ccc(Oc2nc(C)cc(C)c2C#N)cc1	Pf growth 48h inconclusive, NS1 inh inconclusive (no result: Pf growth 96h) | NS1 inh valid inactive
CCCCNS(=O)(=O)c1cccc(NC(=O)[C@@H]2O[C@H](CO)[C@@H](O)[C@H]2O)c1	none (no result: Pf growth 48h, Pf growth 96h, Sm TGR block, NS1 inh)
COC(=O)c1c(NC(=S)Nc2cc(OC)c(Cl)cc2OC)sc2c1CCCCC2	NS1 inh 11µM | NS1 inh valid inactive | Flu PR8 replic inactive
O=S(=O)(Nc1cccc(-c2ccc(N3CCCCCC3)nn2)c1)c1cccc(F)c1	NS1 inh inconclusive | NS1 inh valid inactive
Cc1ccc(-n2nc3c(c2NC(=O)/C=C\c2ccc4c(c2)OCO4)CSC3)cc1	Pf growth 96h 13µM, NS1 inh 16µM | NS1 inh valid inactive
COc1cc2c(cc1OC)/C(=C/C(=O)N1CCOCC1)NC(C)(C)C2	Pf growth 96h inconclusive, NS1 inh inconclusive | NS1 inh valid inactive
C[C@H]1Cn2cnc(C(=O)Nc3cccc(Cl)c3)c2C(=O)N1	none (no result: Pf growth 48h, Pf growth 96h, Sm TGR block, NS1 inh)
C[C@H](NC(=O)c1nc[nH]c1C(=O)N[C@@H](Cc1ccccc1)C(=O)OCc1ccccc1)C(=O)OC(C)(C)C	Pf growth 48h 7.4µM, Pf growth 96h inconclusive, NS1 inh 10µM | NS1 inh valid inactive
Cc1ccc(C(=O)Nc2ccc(Cl)cc2C(=O)c2ccccc2)cc1	none (no result: Pf growth 48h, Pf growth 96h, Sm TGR block, NS1 inh)
Cc1cc(C(=O)Nc2nnc(-c3ccccc3)s2)no1	Pf growth 48h inconclusive, NS1 inh inconclusive | NS1 inh valid inconclusive
COCC1CCCCN1C(=O)c1ccc2nc(Cc3ccc(OC)c(OC)c3)oc2c1 (stereo not given)	Pf growth 48h inconclusive
COc1ccccc1Nc1nn2c(=O)c3ccc(C(=O)N4CCC(C)CC4)cc3nc2s1	Pf growth 48h inconclusive, NS1 inh inconclusive | NS1 inh valid inconclusive
O=C1CN(C(=O)c2ccc(Br)o2)C(c2ccccc2)c2cc(Br)ccc2N1 (stereo not given)	Pf growth 96h 5.9µM, NS1 inh 11µM (no result: Pf growth 48h) | NS1 inh valid inactive
CC(C)=CCN1CCN(Cc2cn(C(C)C)c3ccccc23)CC1CCO (stereo not given)	Pf growth 48h inconclusive, Pf growth 96h inconclusive, NS1 inh 11.2µM | NS1 inh valid inactive
Cc1ccc(N2N=C(C(=O)O)CCC2=O)cc1Cl	none
O=c1c2c3nc4ccccc4nc3n(Cc3ccccc3)c2ncn1Cc1ccco1	Pf growth 48h 10µM, Sm TGR block 8.9µM, NS1 inh 16µM (no result: Pf growth 96h) | NS1 inh valid inactive
Clc1ccc(Cl)c(Nc2ccnc(SCc3ccccc3)n2)c1	none (no result: Pf growth 48h, Pf growth 96h, Sm TGR block, AMA1-RON2 inh)
O=C(Nc1ccc(Cl)cc1)c1ccc(S(=O)(=O)N2CCOCC2)cc1	Pf growth 96h inconclusive
N#Cc1c(Cl)nc(SCc2ccccc2)nc1-c1ccccc1	NS1 inh inconclusive (no result: AMA1-RON2 inh) | NS1 inh valid inactive
Cn1c(N)c(C(=O)COC(=O)c2cc(C3CC3)nc3ccccc23)c(=O)n(Cc2ccccc2)c1=O	Pf growth 96h inconclusive, NS1 inh 11µM | NS1 inh valid inactive
CCOC(=O)C1CCN(C(=O)CN(Cc2ccccc2)S(C)(=O)=O)CC1	NS1 inh 14.1µM (no result: Pf growth 96h) | NS1 inh valid inactive
Nc1ccc2nc(SCC(=O)Nc3ccc(N4CCOCC4)c(Cl)c3)sc2c1	NS1 inh 10µM | NS1 inh valid inactive
CCc1cc2c(-c3ccccc3)cc(=O)oc2cc1OC(C)C(=O)O (stereo not given)	Pf growth 96h inconclusive, NS1 inh 10µM | NS1 inh valid inactive
COc1ccc(/C=C(/NC(=O)c2ccc(OC)c(OC)c2)C(=O)NCCc2c[nH]c3ccccc23)cc1	Pf growth 48h inconclusive, Pf growth 96h inconclusive, NS1 inh 7.9µM | NS1 inh valid inactive
CCCCC1=CC2=C(c3ccco3)C(=O)C(C)(OC(=O)c3ccc(OC)cc3)C(=O)C2=CN1CCc1ccccn1 (stereo not given)	Pf growth 48h inconclusive, Pf growth 96h inconclusive, Sm TGR block inconclusive, NS1 inh inconclusive | NS1 inh valid inactive
CCN1C(=O)[C@H]2[C@@H](c3ccc(-c4ccc5c(c4)OCO5)cc3)N[C@@](Cc3ccccc3)(C(=O)OC)[C@H]2C1=O	none (no result: Pf growth 48h, Pf growth 96h, Sm TGR block, NS1 inh)
O=C1OCCN1C(=O)[C@H]1[C@H](c2ccc([N+](=O)[O-])cc2)C(c2cccc(Cl)c2)=NN1c1ccccc1	Pf growth 96h inconclusive, NS1 inh 22.4µM | NS1 inh valid inactive
CC(NC(=O)c1ccccc1F)c1nnc(SCC(=O)NC2=NCCS2)n1C (stereo not given)	none
COc1ccc(-c2cc(NC=O)c3ncc(-c4cccc(C(=O)N(C)C)c4)n3c2)cn1	none (no result: Pf growth 48h, Pf growth 96h, Sm TGR block, NS1 inh)
O=C(Nc1ccccc1Oc1ccccc1)c1ccc(Br)o1	NS1 inh inconclusive | NS1 inh valid inconclusive
O=c1ccn([C@@H]2O[C@H](CO)[C@@H](O)[C@H]2O)c(=O)[nH]1	NS1 inh 13µM | NS1 inh valid inconclusive
O=C(N/N=C/c1c[nH]c2ccccc12)c1cc(-c2ccc3ccccc3c2)n[nH]1	NS1 inh inconclusive | NS1 inh valid inactive
Cc1cc(C)c(S(=O)(=O)c2ccccc2)c(OC(=O)c2ccc(Cl)cc2Cl)n1	Pf growth 96h inconclusive (no result: Pf growth 48h)
CCN(CC)S(=O)(=O)c1cc(-c2nnc(-c3ccc(Br)cc3)o2)ccc1Br	none
COc1cc(CNc2ccc3[nH]c(=O)[nH]c3c2)cc(Br)c1OCc1ccccc1F	Sm TGR block inconclusive, NS1 inh 0.794µM (no result: Pf growth 48h) | NS1 inh valid inactive
COc1cc2cc(CCOC(=O)c3ccc(C(F)(F)F)cc3)oc(=O)c2cc1OC	Pf growth 48h inconclusive, Sm TGR block inconclusive (no result: NS1 inh)
